For assay [1], the system named is HaCat. Briefly: Cytotoxic Profiling of Annotated Libraries Using Quantitative High-Throughput Screening (AID 1296008). Note: nearly all actives have a fitted effect of over 60% in size. The settings on record: Five cell lines viability, CellTiter-Glo ATP luminescence, 48-72 h; max response: stronger effect = lower value. Summed up:
(§1)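 Compounds were pin-transferred onto cells and incubated 48 or 72 hr at 37 degree Celsius, 95% humidity. CellTiter-Glo was added, plates sat 10 min at room temperature, then ATP-coupled luminescence was imaged as the viability read-out.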

The test system of assay [2] is KB-3-1. The description is as above. The settings on record: Five cell lines viability, CellTiter-Glo ATP luminescence, 48-72 h; max response: stronger effect = lower value. Summed up: as §1
Assay [3] has as its system NIH3T3. The assay is described as above. As to conditions: Five cell lines viability, CellTiter-Glo ATP luminescence, 48-72 h; max response: stronger effect = lower value. Summed up: as §1
For assay [4], the system named is MCC-13. The assay is described as follows: qHTS assay to identify novel small-molecules to repurpose for Merkel cell carcinoma treatment (AID 1296009). Note: nearly all actives have a fitted effect of over 60% in size. The settings on record: MCC and control cell lines, CellTiter-Glo viability, 72 h; series mostly up to 46 µM. The method, boiled down:
(§2)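 Cells exposed to NPC (8-point) and MIPE (11-point) compound dilutions for 72 hr at 37 degree celsius; viability read by CellTiter-Glo luminescence, normalized to no-cell and DMSO in-plate controls.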

For assay [5], the system named is C33A. The assay is described as follows: Primary qHTS to identify gynecologic anti-cancer compounds using libraries of approved drugs and bioactive compounds (AID 1345084). Note: nearly all actives have a fitted effect of over 55% in size. As to conditions: Gynecologic cancer cell panel viability, ATPlite luminescence, 48 h; series mostly up to 57.5 µM. The method, boiled down: (§3)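 Cytotoxicity screen measuring ATP content by luciferase luminescence. Each compound is applied at five concentrations for 48 h at 37 C with 5% CO2.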

Assay [6] deals with CAOV3. Described as above. The settings on record: Gynecologic cancer cell panel viability, ATPlite luminescence, 48 h; series mostly up to 57.5 µM. The method, boiled down: as §3
Assay [7] has as its system CASKI. The assay is described as above. As to conditions: Gynecologic cancer cell panel viability, ATPlite luminescence, 48 h; series mostly up to 57.5 µM. Summed up:
as §3

Assay [8] concerns Es-2. The description is as above. The settings on record: Gynecologic cancer cell panel viability, ATPlite luminescence, 48 h; series mostly up to 57.5 µM. Summed up: as §3
Assay [9] deals with HeLa. The assay is described as above. The settings on record: Gynecologic cancer cell panel viability, ATPlite luminescence, 48 h; series mostly up to 57.5 µM. The method, boiled down:
as §3

Assay [10] has as its system Hek293T. Described as above. The settings on record: Gynecologic cancer cell panel viability, ATPlite luminescence, 48 h, control line for the selectivity index; series mostly up to 57.5 µM. The method, boiled down: as §3
For assay [11], the system named is JEG-3. Described as above. The settings on record: Gynecologic cancer cell panel viability, ATPlite luminescence, 48 h; series mostly up to 57.5 µM. Summed up:
as §3

Assay [12] concerns OV90. The assay is described as above. The settings on record: Gynecologic cancer cell panel viability, ATPlite luminescence, 48 h; series mostly up to 57.5 µM. The method, boiled down:
as §3

The subject of assay [13] is HEK293T. The assay is described as follows: qHTS assay to identify novel small-molecules to repurpose for Merkel cell carcinoma treatment (AID 1296009). Note: nearly all actives have a fitted effect of over 60% in size. As to conditions: MCC and control cell lines, CellTiter-Glo viability, 72 h; at 44.8 µM (top of the series) unless noted. The method, boiled down: as §2
Assay [14] deals with MCC-26. Described as above. The settings on record: MCC and control cell lines, CellTiter-Glo viability, 72 h; series mostly up to 46 µM. The method, boiled down: as §2
The test system of assay [15] is MKL-1. Described as above. As to conditions: MCC and control cell lines, CellTiter-Glo viability, 72 h; series mostly up to 46 µM. The method, boiled down:
as §2

Assay [16] relates to MKL-2. The description is as above. As to conditions: MCC and control cell lines, CellTiter-Glo viability, 72 h; series mostly up to 46 µM. The method, boiled down:
as §2

For assay [17], the system named is HACAT. The description is as above. As to conditions: MCC and control cell lines, CellTiter-Glo viability, 72 h; series mostly up to 44.8 µM. Summed up:
as §2

Assay [18] has as its system UISO. The description is as above. As to conditions: MCC and control cell lines, CellTiter-Glo viability, 72 h; series mostly up to 46 µM. The method, boiled down: as §2
The subject of assay [19] is WaGa. Described as above. The settings on record: MCC and control cell lines, CellTiter-Glo viability, 72 h; series mostly up to 46 µM. The method, boiled down:
as §2

Assay [20] has as its system NIH3T3. Described as above. The settings on record: MCC and control cell lines, CellTiter-Glo viability, 72 h; at 44.8 µM (top of the series) unless noted. The method, boiled down:
as §2

Several values for one entry are separate records, joined by “and”; a condition that tells them apart may be missing. Identical values can stand only once. Results filed as inconclusive are left out. A structure can be active in one record and inactive in another. A number with no mark means an inactive call. Activity calls are given as the source filed them. Calls come from the whole dose curve; as a rule, active = well fitted curve in the direction sought with a large enough effect; inconclusive = small, poorly fitted or top-dose-only effect, or another doubt; inactive = no such curve, though single readings can be large; an effect the other way counts as inactive or inconclusive.
% is set by controls: 0 for no effect and ±100 for the full control effect; potency is the fitted concentration of half-maximal effect.

Regarding `CCNC(=O)Nc1ccc2ncc(Nc3ccc(C)cc3)nc2n1`, the max response in [1] was -7.35% and 2.38%; in [2] it was -0.0839%; in [3], 4.76% and -10.1%. Also, in assay [2], the call was inactive. The Potency result in [4], in assay [5], in assay [6], in [7], in assay [8] and in assay [9] was “inactive” throughout. Besides, the Potency entry in assay [10], in assay [11] and in [12] was “inactive” throughout.

For `Cc1ccc2nc(NC(=O)CSc3nc4c(c(=O)n3-c3ccccc3)SCC4)sc2c1`, the figures for the max response in assay [1], in assay [2] and in assay [3] were 3.94%, -10.5% and -19.8%, respectively. For the same compound, the Potency in [2] is 9.35 µM (active). Besides, the compound was called inactive in assay [13]. Besides, the Potency entry in assay [4], in assay [14], in assay [15], in [16], in assay [5] and in assay [7] was “inactive” throughout. The Potency entry in assay [8], in [9], in assay [10], in assay [11] and in [12] was “inactive” each time.

As to `OCc1ccc(-c2ccc(-c3ccc(CO)s3)o2)s1`, the values for the max response in [1], in [2] and in assay [3] were 4.62%, -70.8% and -23.8%, respectively. For the same compound, in assay [1], the call was inactive. Moreover, the Potency in assay [2] was 2.82 µM (active); in assay [10], 1.41 µM (active); in [12], 3.16 µM (active). The Potency entry in assay [17], in assay [14], in assay [5], in assay [9] and in [11] was “inactive” each time.

With `Cc1cc(Nc2ncnc3ccc(-c4ccc(CNCCS(C)(=O)=O)o4)cc23)ccc1Oc1ccn2ncnc2c1`, the max response in assay [1] was -107%; in assay [2], -26.8%; in assay [3], -81.1%. For the same compound, the Potency in assay [2] was 11.8 µM (active); in assay [15], 14.8 µM (active); in [16], 18.7 µM (active); in [18] it was 14.8 µM (active); in assay [19] it was 5.26 µM (active). Further, the Potency result in [4], in assay [14], in assay [5], in assay [6], in assay [7] and in [8] was “inactive” throughout. Moreover, the Potency entry in assay [9], in assay [10], in assay [11] and in [12] was “inactive” in each case.

Take `CC1(O)CC(c2nc(-c3ccc4ccc(-c5ccccc5)nc4c3)c3c(N)nccn23)C1` (stereo unspecified): the max response in [1] is -1.26%. Further, the compound was classed as inactive in [1]. The Potency in assay [3] was 16.6 µM (active); in assay [18] it was 0.662 µM (active). Besides, the Potency result in assay [17], in assay [4], in assay [14], in assay [5], in [6] and in assay [7] was “inactive” throughout. Further, the Potency result in assay [8], in assay [10], in assay [11] and in assay [12] was “inactive” in each case.

Regarding `O=C1CCC[C@@H]2[C@H]3CCC[N+]4([O-])CCC[C@@H](CN12)[C@@H]34` (stereo partly specified), the max response is 2.01% in assay [1]; -0.364% and 8.14% in [2]; -2.91% in [3]. The compound was called inactive in assay [1], in assay [3] and in [20]. Also, the Potency entry in assay [17], in assay [4], in [14], in [15], in [16] and in assay [18] was “inactive” throughout. Further, the Potency result in assay [19], in assay [5], in [7], in assay [8], in assay [9] and in [10] was “inactive” in each case. In addition, the Potency entry in [11] and in assay [12] was “inactive” each time.

On to `COc1ccc2c(c1)CC[C@@H](CN(C)CC(=O)O)[C@H]2c1ccccc1`, for which the figures for the max response in [1] and in [2] were 0.39% and 2.76%, respectively. Moreover, the figures for the Potency in assay [2] and in [3] were 3.32 µM (active) and 7.43 µM (active), respectively. Further, the compound was called inactive in [3] and in [20]. Moreover, the Potency result in assay [5], in assay [6], in assay [7], in [8], in [9] and in [10] was “inactive” in each case. Also, the Potency result in assay [11] and in assay [12] was “inactive” in each case.

In the case of `c1ccc2c(CCNc3ccc(Nc4ccncc4)cc3)c[nH]c2c1`, the Potency is 11.8 µM (active) in assay [1]; 23.5 µM (active) in [2]; 16.6 µM (active) and 11.6 µM (active) in [3]; 20.9 µM (active) in assay [4]; 9.35 µM (active) in [15]; 5.9 µM (active) in assay [16]. The Potency was 13.2 µM (active) in [18] and 7.43 µM (active) in assay [19]. Moreover, the max response in assay [1] is 2.65%. For the same compound, the Potency result in assay [9] and in assay [11] was “inactive” in each case.

`CNC(=O)c1ccc(N2C(=S)N(c3cnc(C#N)c(C(F)(F)F)c3)C(=O)C23CCC3)cc1F`: the max response in [1] was -2.38% and -0.362%; in assay [2], -8.3%; in [3] it was 0.376%. In addition, the compound was classed as inactive in [2], in assay [3], in assay [13] and in [20]. The Potency in [16] is 26.4 µM (active); in assay [19], 9.35 µM (active). For the same compound, the Potency result in assay [5], in assay [7], in assay [8], in [9], in assay [10] and in assay [11] was “inactive” each time. Further, the Potency result in assay [12] is “inactive”.

`CN(C1CCc2c(c3ccccc3n2CC(=O)O)C1)S(=O)(=O)c1ccc(F)cc1` (stereo unspecified): the max response in assay [1] was -11.8% and -5.06%; in [2] it was 7.37%. Also, the result in assay [1], in assay [2], in [3], in [13] and in assay [20] was inactive. For the same compound, the Potency result in assay [17], in assay [4], in assay [14], in [15], in [18] and in assay [5] was “inactive” in each case. The Potency result in assay [6], in assay [7], in assay [8], in assay [9], in assay [10] and in [11] was “inactive” throughout. Moreover, the Potency result in assay [12] was “inactive”. The Potency in assay [19] was 5.9 µM (active).

Regarding `CNC(=O)c1c(F)cccc1Nc1nc(Nc2cc3c(cc2OC)CCN3C(=O)CN(C)C)nc2[nH]ccc12`, the Potency in assay [1] is 18.4 µM (active); in assay [3], 7.31 µM (active); in assay [14], 23.5 µM (active); in assay [15] it was 18.7 µM (active); in [16] it was 5.9 µM (active); in assay [18], 5.9 µM (active). For the same compound, in assay [19], the Potency is 18.7 µM (active). Moreover, the compound was classed as inactive in [1]. The Potency result in assay [17], in assay [5], in assay [7], in assay [8], in [9] and in assay [10] was “inactive” each time. The Potency entry in [11] and in assay [12] was “inactive” in each case.
